Data on 20 compounds can be found in PubChem BioAssay (NCATS).

Assay [1] is described as follows: Cytotoxicity counterscreen for inhibitors of SARS-CoV-2 cell entry (AID 1645845; calls by dose curve; further: nearly all actives have a fitted effect of over 50% in size). An outline of the steps:
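Expi293F/hACE2 cells seeded overnight; cpd pin-transferred in DMSO, 1 h preincubation, + media, 48 h 37 C 5% CO2; ATPLite 1step luminescence; normalized to cells and no cells.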
For orientation: The purpose of a counterscreen is to sort out artefacts and off-target activity.

Assay [2] relates to CRL-7250. As to the kind of experiment: qHTS assay to identify novel small-molecules to repurpose for Merkel cell carcinoma treatment (AID 1296009). Further: nearly all actives have a fitted effect of over 60% in size. The settings on record: MCC and control cell lines, CellTiter-Glo viability, 72 h; series mostly up to 92 µM. An outline of the steps: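 Cells exposed to NPC (8-point) and MIPE (11-point) compound dilutions for 72 hr at 37 degree celsius; viability read by CellTiter-Glo luminescence, normalized to no-cell and DMSO in-plate controls.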
A general note: Quantitative high-throughput screening tests each substance at several concentrations.

Assay [3] is described as follows: Primary qHTS to identify inhibitors of SARS-CoV-2 cell entry (AID 1645846; calls by dose curve; further: nearly all actives have a fitted effect of over 45% in size). The settings on record: activity change, negative = inhibition: at 57.1 µM (top of the series) unless noted. The method in brief: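 Using luciferase-reporting pseudoviruses carrying Wuhan-Hu-1 spike, the screen tracks entry into stably ACE2-expressing cells over 48 hr. Activity is expressed relative to spike particles versus particles lacking any fusion protein.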

The target of assay [4] is Alpha-galactosidase (Coffea arabica) (UniProt Q42656). As to the kind of experiment: Counterscreen for Glucocerebrosidase Inhibitors: qHTS Assay for Coffee Bean alpha-Galactosidase at pH 4.5 (AID 957).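 Further: plate controls were enzyme alone for no effect and no enzyme for full effect.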 An outline of the steps: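 Green coffee bean enzyme (2 nM final) was incubated with compounds (0.7 nM to 77 uM) and 4-methylumbelliferyl alpha-D-galactopyranoside (80 uM final) in 50 mM citric acid, 0.005% Tween-20, pH 4.5, 20 min at room temperature; AC50 from Hill fits.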
Alpha-galactosidase (Coffea arabica), sequence (Q42656 whole entry, looked up): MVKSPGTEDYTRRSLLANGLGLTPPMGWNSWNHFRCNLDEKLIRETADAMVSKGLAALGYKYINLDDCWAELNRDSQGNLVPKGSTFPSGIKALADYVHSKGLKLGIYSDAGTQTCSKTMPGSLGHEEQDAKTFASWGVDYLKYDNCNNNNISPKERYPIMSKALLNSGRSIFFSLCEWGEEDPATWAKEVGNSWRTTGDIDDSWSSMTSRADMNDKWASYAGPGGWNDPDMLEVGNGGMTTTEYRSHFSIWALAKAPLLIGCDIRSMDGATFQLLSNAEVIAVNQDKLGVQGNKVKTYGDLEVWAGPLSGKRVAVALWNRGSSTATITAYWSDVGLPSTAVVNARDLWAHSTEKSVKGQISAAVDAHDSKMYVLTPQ

For assay [5] the target is unchanged. As to the kind of experiment: Counterscreen for Glucocerebrosidase Inhibitors: qHTS Assay for Coffee Bean alpha-Galactosidase at pH 5.9 (AID 998).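 Further: plate controls were uninhibited enzyme for no effect and no-enzyme basal signal for full effect.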 The method in brief:
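Green coffee bean enzyme (2 nM final) was incubated with compounds (0.7 nM–77 uM) and 4-methylumbelliferyl alpha-D-galactopyranoside (80 uM) in citrate buffer pH 5.9, 20 min at room temperature. High-pH stop; fluorescence 365/440 nm; AC50 from Hill fits.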

Assay [6] is described as follows: Validation screen for inhibitors of Lassa infection (AID 463096; calls by dose curve; further: on the % scale 0 is the no-effect control and ±100 the full control effect).
Assay [7] is described as follows: Inducers of the Endoplasmic Reticulum Stress Response (ERSR) in human glioma: Validation (AID 504836). Further: 0% is about no effect. The method in brief: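 Stably transfected U87-MG human glioma cells carrying a GRP78-based luminescent sensor were seeded at 1000 cells/well, pin-dosed with compounds and incubated 16 h. Luciferase reagent was then added, and end-point luminescence was read after 10 min at room temperature.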

Assay [8] addresses Nuclear receptor subfamily 1 group I member 3 (Homo sapiens) (UniProt Q14994). As to the kind of experiment: Primary qHTS for antagonist of constitutive androstane receptor (CAR) against the NCATS DSHEA and TCM libraries (AID 1794836). The method in brief: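 HepG2 cells stably carrying hCAR and a CYP2B6 luciferase reporter (2,500 cells/well) attached for 5 h, then received compounds with 48 uM CITCO for 24 h at 37C. ONE-Glo luminescence read antagonism; CellTiter-Fluor (405/540 nm) gave viability.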

A short description of assay [9]: KB-8-5-11 P-gp reporter qHTS against the NCATS DSHEA and TCM libraries (AID 1919977). Further: 0% is about no effect. An outline of the steps:
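Viability of drug-resistant KB-8-5-11 cells is measured by CellTiter-Glo luminescence following roughly 72 h treatment at 37C. Substances were titrated, with bortezomib as intraplate control.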

Each structure is given as a SMILES string. Records with an inconclusive call do not appear. Active and inactive are the calls of the source. Unless noted, the call rests on the fitted dose curve; in most records, active means well fitted curve in the direction sought with a large enough effect; inconclusive means small, poorly fitted or top-dose-only effect, or another doubt; inactive means no such curve, though single readings can be large; an effect the other way counts as inactive or inconclusive.

Nuclear receptor subfamily 1 group I member 3 (Homo sapiens), sequence (Q14994 whole entry, looked up): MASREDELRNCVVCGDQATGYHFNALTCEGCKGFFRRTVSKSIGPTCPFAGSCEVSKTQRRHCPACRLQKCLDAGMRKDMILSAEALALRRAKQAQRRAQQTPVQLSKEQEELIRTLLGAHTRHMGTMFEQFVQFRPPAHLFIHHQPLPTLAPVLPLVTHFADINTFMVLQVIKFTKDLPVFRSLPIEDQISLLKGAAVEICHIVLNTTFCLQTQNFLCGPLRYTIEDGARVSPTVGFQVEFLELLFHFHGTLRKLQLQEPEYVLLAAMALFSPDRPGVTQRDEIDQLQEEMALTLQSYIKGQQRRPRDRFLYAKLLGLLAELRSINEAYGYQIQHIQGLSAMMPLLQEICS

As to `CCNC1(C(N)=O)CCN(c2ncnc3c2nc(-c2ccccc2Cl)n3-c2ccc(Cl)cc2)CC1`, the Potency result in assay [1] and in assay [2] was “inactive” in each case.

Consider `CO[C@@H]1COCC[C@@H]1N[C@@H]1CC[C@@](C(=O)N2CCc3ncc(C(F)(F)F)cc3C2)(C(C)C)C1`, for which the Potency result in assay [1], in [3] and in assay [2] was “inactive” each time.

Take `O=C(CCc1ccc(O)cc1)c1c(O)cc(O)cc1O`: the outcome in assay [4], in [5] and in assay [7] was inactive. Moreover, the Potency result in assay [6] and in assay [2] was “inactive” each time. The activity change, negative = inhibition in assay [3] was -19.9%.

Take `CC(=O)O[C@@H]1C[C@@H](C)[C@](O)(CCC2=CC(=O)OC2)[C@@]2(C)CCCC(C)(C)C12` (some centres undefined): the Potency result in assay [8] and in [2] was “inactive” each time. Also, the result in [9] was inactive.

`CCCCOc1nc(N)c2c(n1)N(Cc1cccc(CN3CCCC3)c1)CC(=O)N2`: the Potency entry in [1] and in assay [2] was “inactive” each time. The activity change, negative = inhibition in assay [3] was -22.5%.

On to `COc1cc(S(C)(=O)=O)ccc1Nc1nc2ccc(-c3ccc(NC(=O)[C@H](C)c4ccc(F)cc4)cc3)cn2n1`, for which the Potency entry in assay [1] and in assay [2] was “inactive” in each case.

Consider `COCCCc1sc(-c2ccccc2)nc1C(=O)Nc1ccccc1-c1nc2cc(CN3CCCC3)cnc2s1`, for which the Potency result in assay [1], in assay [3] and in assay [2] was “inactive” in each case.

In the case of `C=C1C[C@@]2(O)O[C@@]3(C[C@H]2C(C)C)[C@@H](C)CC[C@@H]13`, the Potency result in assay [1], in [3] and in assay [2] was “inactive” in each case.

`COCCOc1ccc(N2CCN(CCn3ncc4c3nc(N)n3nc(-c5ccco5)nc43)CC2)cc1`: the Potency result in [1] and in [2] was “inactive” each time. The activity change, negative = inhibition in [3] is -15.3%.

Take `CC(C)=CCC(O)/C(C)=C/CO[C@@H]1O[C@H](CO)[C@@H](O)[C@H](O)[C@H]1O` (some centres undefined): the Potency entry in [8] and in [2] was “inactive” throughout. For the same compound, the compound was classed as inactive in assay [9].

With `OC[C@H]1O[C@@H](Oc2cc(O)cc(/C=C/c3ccc(O)cc3)c2)[C@H](O)[C@@H](O)[C@@H]1O`, the Potency result in assay [1], in assay [3] and in [2] was “inactive” in each case.

In the case of `Cc1c(F)cc(C(=O)NC2CC2)cc1-c1ccc(C(=O)NCC(C)(C)C)cn1`, the Potency result in assay [1] and in assay [2] was “inactive” in each case. In assay [3], the activity change, negative = inhibition was -35.5%.

As for `c1cc(-c2cnn3cc(-c4ccc(N5CCNCC5)cc4)cnc23)c2cccnc2c1`, the Potency entry in assay [1] and in assay [2] was “inactive” throughout.

Regarding `COc1cc(-c2cc(-c3ccc(N4CCNCC4)cc3)cnc2C)cc(OC)c1OC`, the Potency result in [1] and in assay [2] was “inactive” throughout.

In the case of `CCS(=O)(=O)N1CCC([C@@H](C)n2c(C)c(C(=O)NCc3c(OC)cc(C)[nH]c3=O)c3ccccc32)CC1`, the Potency entry in [1], in assay [3] and in assay [2] was “inactive” throughout.

For the compound `O=C1C(c2c(O)[nH]c3ccccc23)=Nc2ccccc21`, the Potency entry in assay [1], in assay [3] and in assay [2] was “inactive” each time.

Regarding `CCN(c1cc(C#CCN2CCOCC2)cc(C(=O)NCc2c(C)cc(C)[nH]c2=O)c1C)C1CCC(N(C)CCOC)CC1` (centres undefined), the Potency result in assay [1], in assay [3] and in [2] was “inactive” each time.

For `CS(=O)(=O)c1ccc(Oc2cc(F)cc(C#N)c2)c2c1[C@H](O)C(F)(F)C2`, the Potency result in assay [1], in assay [3] and in assay [2] was “inactive” in each case.

As to `Cc1nn(C)c2c1C(c1ccc(C(F)(F)F)cc1)C(C#N)=C(N)O2` (centres undefined), the Potency result in assay [1], in assay [3] and in assay [2] was “inactive” each time.

On to `CC(=O)C1=C(O)C=C2Oc3c(C(C)=O)c(O)c(C)c(O)c3[C@]2(C)C1=O`, for which the Potency entry in assay [8] and in [2] was “inactive” each time. Further, the compound was classed as inactive in assay [9].
